The source made the active and inactive calls. How the source made its calls: active means hit-call score of the fitted dose curve at least 0.9, where 1 is the maximum; inactive means score below 0.9.
Assay: ATG_AP_2_CIS: Attagene CIS-FACTORIAL HepG2 Assay for human Activator Protein 2 (AP-2) (AID 2282932)
Conditions: HepG2 AP-2 cis-reporter, Attagene transcription factor profiling; actives raise or lower the signal
Protocol: ATG_CIS is a cell-based, multiplexed-readout assay that uses HepG2, a human liver cell line, with measurements taken at 24 hours after chemical dosing in a 24-well plate.ATG_AP_2_CIS is one of 52 assay component(s) measured or calculated from the ATG_CIS assay. It is designed to make measurements of mRNA induction, a form of inducible reporter, as detected with fluorescence intensity signals by Reverse transcription polymerase chain reaction (RT-PCR) and Capillary electrophoresis technology.Data from the assay component ATG_AP_2_CIS was analyzed into 1 assay endpoint. This assay endpoint, ATG_AP_2_CIS, was analyzed with bidirectional fitting relative to DMSO as the negative control and baseline of activity. Using a type of inducible reporter, measures of mRNA for gain or loss-of-signal activity can be used to understand the reporter gene at the transcription factor-level as they relate to the gene TFAP2A and TFAP2B and TFAP2D. Furthermore, this assay endpoint can be referred to as a primary readout, because this assay has produced multiple assay endpoints where this one serves a reporter gene function. To generalize the intended target to other relatable targets, this assay endpoint is annotated to the dna binding intended target family, where the subfamily is basic helix-turn-helix leucine zipper.
Human liver HepG2 cells are transiently transfected with multiple reporter transcription units (MRTUs) in 6-well plates using FuGene 6 reagent (Roche; 3 ml FuGene/1 mg DNA). The MRTU constructs are regulated by a cis-regulating element (promoter). […] A major difference between the CIS and TRANS system is that in CIS activities of endogenous TFs are measured, whereas the TRANS assay evaluates changes in activities of exogenous, chimeric NR-Gal4 proteins. […] At the end of 24 hour incubation, total RNA was isolated using TriZol reagent (Invitrogen). The isolated RNA is then reverse-transcribed using oligo(dT) primer and Mo-MLV reverse transcriptase (Invitrogen) with DNAse I (Ambion) treatment for 30 min. The one-tenth of the produced cDNA was amplified by PCR using Taq DNA polymerase (Invitrogen) and two reporter sequence-specific primers. The PCR products were fluorescently labeled by primer extension with 6-arboxyfluorescein (6-FAM) 5'-labeled reporter sequence-specific primer (2 min at 95 C, 20 s at 68 C and 10 min at 72 C) and these products were digested with 5U of HpaI (New England Biolabs) for 2h at 37 C. The fragments were purified using Qiaquick PCR columns (Qiagen), analyzed on an ABI 3130xL genetic analyzer (Applied Biosystems) with peak positions identified by using a set of X-rhodamine (ROX)-labeled MapMarker1000 molecular weight standards (BioVentures). The raw capillary electrophoresis data was processed using Attagraph software (Attagene).

Structure (SMILES)	outcome	AC50
Cc1nc(-c2ccc3c(c2)CCN(CCC2CCC(NC(=O)/C=C/c4ccc(F)cc4)CC2)CC3)no1 (stereo not given)	inactive	
CCCCCCCCCCCCCCCCCC(=O)O	inactive	
CC(=O)OC/C=C(\C)CCC=C(C)C	inactive	
CCCc1cc(=O)[nH]c(=S)[nH]1	inactive	
CCCCCC(=O)O	inactive	
c1cc(-c2ccncc2)ccn1	inactive	
CNCc1cc(F)ccc1Oc1ccc(Cl)c(Cl)c1	inactive	
COc1cc(-c2nc(NC(=O)c3cc4cc(C)cc(C)c4n3CC(=O)O)sc2CCC2CCCCC2)c(OC)cc1Cl		10.4 µM (active)
NS(=O)(=O)c1cc2c(cc1Cl)NCNS2(=O)=O	inactive	
COCCOCCOC	inactive	
COc1ccc2c(c1)c(CC(=O)O)c(C)n2C(=O)c1ccc(Cl)cc1	inactive	
CC(=O)OCCOCCOCCOC(C)=O	inactive	
C=CCOC(=O)c1ccccc1C(=O)OCC=C	inactive	
Cc1ccc2ncccc2c1	inactive	
O=C(O)Cc1ccccc1Nc1c(Cl)cccc1Cl	inactive	
Oc1ccc2ccccc2c1N=Nc1ccccc1	inactive	
Nc1ccccc1N	inactive	
O=C(N[C@@H](Cc1ccccc1)[C@@H](O)C(=O)N1C[C@@H](O)[C@@H](O)C1)c1cc2cc(Cl)ccc2[nH]1		155 µM (active)
CN1CCN(Cc2cc(-c3ccc4[nH]c(=O)oc4c3)co2)[C@@H](c2ccc(F)cc2)C1	inactive	
CC1=C(/C=C/C(C)=C/C=C/C(C)=C/CO)C(C)(C)CCC1		164 µM (active)

Structure (SMILES)	outcome	AC50
Cc1cccc(Nc2cc(Cl)nc(SCC(=O)O)n2)c1C	inactive	
NCC1(Cc2noc(=O)[nH]2)CCCCC1	inactive	
COc1ccc(C)cc1N	inactive	
COc1cc(S(=O)(=O)O)c(C)cc1N=Nc1c(O)ccc2cc(S(=O)(=O)O)ccc12	inactive	
O=C(OCCCCCOC(=O)c1ccccc1)c1ccccc1	inactive	
Cc1cc(NC(=O)C(=O)O)cc(C)c1Oc1ccc(O)c2c1CCC2	inactive	
COc1cc(/C=C/C(=O)CC(=O)/C=C/c2ccc(O)c(OC)c2)ccc1O		55.5 µM (active)
CN[C@H]1CC[C@@H](c2ccc(Cl)c(Cl)c2)c2ccc(S(N)(=O)=O)cc21	inactive	
COc1cc(C=O)ccc1O	inactive	
Cc1oc(-c2ccccc2)nc1CCOc1cccc2c1ccn2CCC(=O)O	inactive	
CCCCCCCCCCCC(=O)OC	inactive	
Oc1ccc2c(c1)OC[C@@H](N1CCC(O)(c3ccc(F)cc3)CC1)[C@H]2O	inactive	
Cc1ccc(N(C)C)cc1	inactive	
Cc1c(C(=O)O)c(O)cc2c1C(=O)c1c(O)c([C@@H]3O[C@H](CO)[C@@H](O)[C@H](O)[C@H]3O)c(O)c(O)c1C2=O	inactive	
CC(=O)C(C)=CC1C(C)=CCCC1(C)C (stereo not given)	inactive	
Clc1cc(Cl)c(Cl)cc1Cl	inactive	
CN1CCCC1=O	inactive	
CCCCCCCCCCO	inactive	
CCCCC(CC)COC(=O)CC(C(=O)OCC(CC)CCCC)S(=O)(=O)O (stereo not given)	inactive	
Nc1ccc2c(c1)C(=O)c1ccccc1C2=O	inactive	

— PubChem BioAssay (EPA / NIEHS)
